# Measured values as given in PubChem BioAssay (Tox21).
# Several values for one entry are separate records, joined by “and”; a condition that tells them apart may be missing. Equal entries are not always repeated. Records with an inconclusive call do not appear. Where a call stands in place of a potency, no number is given. More than one record can exist for a structure, and the calls need not agree. Activity calls are given as the source filed them. Unless noted, the call rests on the fitted dose curve; in most records, active means well fitted curve in the direction sought with a large enough effect in the repeat runs; inconclusive means weak or mixed curves; inactive means no such curve, though single readings can be large; an effect the other way counts as inactive or inconclusive.
# Tests used:
# [1] = A CellTox Green Cytotoxicity Assay to monitor cytotoxicity in HepG2 cells - 8 hour (AID 1224890); further: nearly all actives have a fitted effect of over 45% in size
# How it was run: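 Continuous culture of HepG2 cells with a membrane-impermeant DNA dye; rising fluorescence marks dead cells. Compound exposure lasted up to 40 h at 37 C, with reads every 8 h from 0 h.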
# [2] = qHTS assay to identify small molecule antagonists of the estrogen receptor alpha (ER-alpha) signaling pathway using the BG1 cell line in the presence of 0.1 nM 17-beta-estradiol - cell viability counter screen (AID 1259241); further: nearly all actives have a fitted effect of over 40% in size
# How it was run: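 Following 5 days in phenol red-free medium with charcoal-stripped serum, VM7Luc4E2 cells received test compounds alongside 0.1 nM 17beta-estradiol (final) at 37C for 22 hr. Live cells were then quantified via protease-substrate fluorescence.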
# [3] = qHTS assay to identify small molecule antagonists of the androgen receptor (AR) signaling pathway using the MDA cell line in the presence of 0.5 nM R1881 - cell viability counter screen (AID 1259242); further: nearly all actives have a fitted effect of over 45% in size
# How it was run: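 Fluorescence from CellTiter-Fluor, which reports protease activity of live cells, was read 30 min after reagent addition to MDA-kb2 cells that had been incubated 16 hr with compound and 0.5 nM R1881.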
# [4] = qHTS assay to identify small molecule HDAC inhibitors (AID 1259364); further: top concentration of the series differs between compounds; nearly all actives have a fitted effect of over 45% in size
# How it was run: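 Endogenous HDAC class I/II activity was measured in wild-type HCT-116 cells by HDAC-Glo luminescence after 2 h compound treatment.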
# [5] = qHTS assay to identify small molecule HDAC inhibitors - cell viability counter screen (AID 1259365); further: series mostly up to about 92 µM; nearly all actives have a fitted effect of over 50% in size
# How it was run: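 HCT-116 wild-type, overnight attachment; 2hr drug exposure, 37C; CellTiter-Glo luminescent ATP readout after 30min RT.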
# [6] = qHTS assay to identify small molecule agonists of the sonic hedgehog signaling (Shh) pathway - cell viability counter screen (AID 1259366); further: nearly all actives have a fitted effect of over 50% in size
# How it was run: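 Compounds in DMSO were pin-transferred onto 3T3 Gli1-Luc cells that had settled 4hr; plates then stood 24hr at 37C and 5% CO2. One hour before the end, CellTiter-Fluor was added and fluorescence recorded.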
# [7] = qHTS assay to identify small molecule agonists of the sonic hedgehog signaling (Shh) pathway (AID 1259368; calls by dose curve;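 further: NIH/3T3-derived 3T3Gli1-Luc cells carrying a stable Gli1-driven firefly luciferase reporter; series mostly up to about 92 µM; nearly all actives have a fitted effect of over 15% in size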)
# How it was run: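 Luminescent signal was taken as a measure of Gli1-controlled luciferase expression in stably transfected NIH/3T3-derived cells that had been treated for 24 hr with compounds delivered in DMSO.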
# [8] = qHTS assay to identify small molecule antagonists of the sonic hedgehog signaling (Shh) pathway (AID 1259369; calls by dose curve; further: nearly all actives have a fitted effect of over 45% in size; further: potency means the concentration at half of the fitted maximal effect)
# How it was run: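 Screening used 3T3Gli1-Luc cells at 2,000 per well, compounds delivered in DMSO, and conditioned medium as agonist stimulus; plates incubated 24hr at 37 C and 5% CO2 before a 30min luciferase step.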
# [9] = biological target: Estrogen receptor beta (Homo sapiens) (UniProt Q92731); assay: qHTS assay to identify small molecule agonists of the estrogen receptor beta (ER-beta) signaling pathway (AID 1259377; active means well fitted activation curve with a large enough effect in the signal ratio in the repeat runs, not every such curve was filed as active; the % refers to the signal ratio)
# Estrogen receptor beta (Homo sapiens), sequence (Q92731 whole entry, looked up): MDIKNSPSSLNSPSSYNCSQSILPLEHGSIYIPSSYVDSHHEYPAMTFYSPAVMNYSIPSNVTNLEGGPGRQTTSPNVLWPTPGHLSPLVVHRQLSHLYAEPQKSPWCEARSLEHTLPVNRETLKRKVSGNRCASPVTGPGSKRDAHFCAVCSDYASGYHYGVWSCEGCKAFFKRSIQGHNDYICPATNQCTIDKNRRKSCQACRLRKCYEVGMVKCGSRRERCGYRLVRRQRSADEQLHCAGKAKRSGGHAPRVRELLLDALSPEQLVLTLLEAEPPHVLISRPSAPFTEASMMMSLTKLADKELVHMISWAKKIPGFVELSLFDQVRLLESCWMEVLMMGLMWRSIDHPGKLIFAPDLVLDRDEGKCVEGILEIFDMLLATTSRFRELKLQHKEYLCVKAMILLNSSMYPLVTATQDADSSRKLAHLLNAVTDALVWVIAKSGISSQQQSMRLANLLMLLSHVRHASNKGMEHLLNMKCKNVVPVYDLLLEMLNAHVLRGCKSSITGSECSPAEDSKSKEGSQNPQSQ
# How it was run: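 qHTS in ER-beta-UAS-bla HEK293T cells: 6 hr settling, then 16 hr compound at 37C, then LiveBLAzer substrate 2 h at RT before fluorescence reading.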
# [10] = biological target: Estrogen receptor beta (Homo sapiens) (UniProt Q92731); assay: qHTS assay to identify small molecule antagonists of the estrogen receptor beta (ER-beta) signaling pathway (AID 1259378; active means well fitted inhibition curve with a large enough effect in the signal ratio in the repeat runs, not every such curve was filed as active; the % refers to the signal ratio; further: potency means the concentration at half of the fitted maximal effect)
# How it was run: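 Antagonist mode: compounds added to beta-lactamase reporter HEK293T ER-beta-UAS cells stimulated with E2 (1nM final), 16 hr at 37C. LiveBLAzer B/G FRET substrate, 2 hours room temperature, fluorescence read-out.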
# [11] = qHTS assay to identify small molecule agonists of the androgen receptor (AR) signaling pathway in the presence of an antagonist - cell viability counter screen (AID 1259379);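 further: MDA-kb2 human breast cancer cells carrying an MMTV luciferase reporter; series mostly up to about 92 µM; nearly all actives have a fitted effect of over 25% in size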
# How it was run: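 In MDA-kb2 cells (human breast carcinoma, MMTV-luciferase), compounds at 15 concentrations plus 3.0uM nilutamide; 16 hr, 37C, 0% CO2; CellTiter-Fluor fluorescence read for viability.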
# [12] = qHTS assay to identify small molecule agonists of the estrogen receptor beta (ER-beta) signaling pathway - cell viability counter screen (AID 1259380); further: nearly all actives have a fitted effect of over 30% in size; further: potency means the concentration at half of the fitted maximal effect
# How it was run: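 Viability of ER-beta-UAS-bla HEK293T cells was determined by CellTiter-Glo luminescence following 16 hr treatment with test compounds at 37C.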
# [13] = qHTS assay to identify small molecule antagonists of the estrogen receptor beta (ER-beta) signaling pathway - cell viability counter screen (AID 1259382);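 further: HEK293T cells carrying ER-beta-UAS-bla reporter stimulated with estradiol; series mostly up to about 92 µM; nearly all actives have a fitted effect of over 55% in size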
# How it was run: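 Tox21 10K library tested in qHTS format on ER-beta-bla HEK293T cells stimulated with 1nM E2; 16 hr treatment at 37C. Same-well CellTiter-Glo luminescence served as the cell viability measure.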
# [14] = biological target: Estrogen receptor (Homo sapiens) (UniProt P03372); assay: qHTS assay to identify small molecule agonists of the estrogen receptor alpha (ER-alpha) signaling pathway in the presence of an antagonist (AID 1259383; calls by dose curve; further: nearly all actives have a fitted effect of over 15% in size; further: potency means the concentration at half of the fitted maximal effect; on activation: top concentration of the series differs between compounds)
# Estrogen receptor (Homo sapiens), sequence (P03372 whole entry, looked up): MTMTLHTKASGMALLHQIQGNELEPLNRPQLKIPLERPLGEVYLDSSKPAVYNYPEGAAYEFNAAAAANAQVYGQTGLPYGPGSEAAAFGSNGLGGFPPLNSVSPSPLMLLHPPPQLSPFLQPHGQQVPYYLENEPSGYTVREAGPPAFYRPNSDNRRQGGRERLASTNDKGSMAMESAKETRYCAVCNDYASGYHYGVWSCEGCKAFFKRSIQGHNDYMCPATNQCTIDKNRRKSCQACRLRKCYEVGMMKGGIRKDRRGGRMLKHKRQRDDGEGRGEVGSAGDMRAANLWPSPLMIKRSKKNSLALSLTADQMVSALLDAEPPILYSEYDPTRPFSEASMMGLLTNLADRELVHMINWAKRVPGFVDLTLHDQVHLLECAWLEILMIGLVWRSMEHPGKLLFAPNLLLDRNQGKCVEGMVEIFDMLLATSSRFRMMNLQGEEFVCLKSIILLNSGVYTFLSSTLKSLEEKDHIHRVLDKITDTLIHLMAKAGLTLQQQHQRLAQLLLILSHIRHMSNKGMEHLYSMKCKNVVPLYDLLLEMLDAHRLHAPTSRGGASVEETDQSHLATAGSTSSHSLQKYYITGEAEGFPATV
# How it was run: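 In VM7Luc4E2 cells, 4,000 per well, compounds at 15 concentrations were co-incubated 22hr at 37C with 10.0nM final ICI-182,780. Luminescence from the stably transfected 4×ERE-luciferase reporter was recorded 30min after ONE-Glo addition.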
# [15] = qHTS assay to identify small molecule agonists or antagonists of the thyroid stimulating hormone receptor (TSHR) signaling pathway - wild type cell line counter screen (AID 1259384; calls by dose curve)
# How it was run: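 Counter screen in untransfected Hek293: compounds (15-point titration, triplicate) plus phosphodiesterase inhibitor Ro20-1724 added after 18 h plating; 30 min RT. Intracellular cAMP via competitive d2/cryptate immunoassay, 1 h incubation.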
# [16] = qHTS assay to identify small molecule antagonists of the sonic hedgehog signaling (Shh) pathway - cell viability counter screen (AID 1259367); further: nearly all actives have a fitted effect of over 55% in size
# How it was run: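 Cells: 3T3 Gli1-Luc, 2,000/well, 4 hr pre-incubation. Compounds in DMSO, then conditioned medium. Incubation 24 hr, 37C, 5% CO2. CellTiter-Fluor at 23 hr, 1 hr, fluorescence.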
# [17] = qHTS assay to identify small molecule phospholipidosis (PLD) inducers (AID 1259344; active means well fitted curve in the direction sought with a large enough effect; an effect the other way counts as inactive or inconclusive)
# How it was run: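 Phospholipidosis is scored by imaging LipidTOX-stained pits in HepG2 cells exposed to compound for 24 h at 37 C; pit counts and integrated intensities per well and per cell serve as outputs.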
# [18] = biological target: Estrogen receptor (Homo sapiens) (UniProt P03372); assay: qHTS assay to identify small molecule antagonists of the estrogen receptor alpha (ER-alpha) signaling pathway using the BG1 cell line in the presence of 0.1 nM 17-beta-estradiol (AID 1259244); further: nearly all actives have a fitted effect of over 50% in size; further: potency means the concentration at half of the fitted maximal effect
# How it was run: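 Quantitative high-throughput screen in VM7Luc4E2 cells: compound plus 0.1 nM E2 (final), 22 h, 37C, 5% CO2; ONE-Glo added, 30 min room temperature, luminescence measured.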
# [19] = biological target: Androgen receptor (Homo sapiens) (UniProt P10275); assay: qHTS assay to identify small molecule antagonists of the androgen receptor (AR) signaling pathway using the MDA cell line in the presence of 0.5 nM R1881 (AID 1259243); further: potency means the concentration at half of the fitted maximal effect; nearly all actives have a fitted effect of over 50% in size
# Androgen receptor (Homo sapiens), sequence (P10275 whole entry, looked up): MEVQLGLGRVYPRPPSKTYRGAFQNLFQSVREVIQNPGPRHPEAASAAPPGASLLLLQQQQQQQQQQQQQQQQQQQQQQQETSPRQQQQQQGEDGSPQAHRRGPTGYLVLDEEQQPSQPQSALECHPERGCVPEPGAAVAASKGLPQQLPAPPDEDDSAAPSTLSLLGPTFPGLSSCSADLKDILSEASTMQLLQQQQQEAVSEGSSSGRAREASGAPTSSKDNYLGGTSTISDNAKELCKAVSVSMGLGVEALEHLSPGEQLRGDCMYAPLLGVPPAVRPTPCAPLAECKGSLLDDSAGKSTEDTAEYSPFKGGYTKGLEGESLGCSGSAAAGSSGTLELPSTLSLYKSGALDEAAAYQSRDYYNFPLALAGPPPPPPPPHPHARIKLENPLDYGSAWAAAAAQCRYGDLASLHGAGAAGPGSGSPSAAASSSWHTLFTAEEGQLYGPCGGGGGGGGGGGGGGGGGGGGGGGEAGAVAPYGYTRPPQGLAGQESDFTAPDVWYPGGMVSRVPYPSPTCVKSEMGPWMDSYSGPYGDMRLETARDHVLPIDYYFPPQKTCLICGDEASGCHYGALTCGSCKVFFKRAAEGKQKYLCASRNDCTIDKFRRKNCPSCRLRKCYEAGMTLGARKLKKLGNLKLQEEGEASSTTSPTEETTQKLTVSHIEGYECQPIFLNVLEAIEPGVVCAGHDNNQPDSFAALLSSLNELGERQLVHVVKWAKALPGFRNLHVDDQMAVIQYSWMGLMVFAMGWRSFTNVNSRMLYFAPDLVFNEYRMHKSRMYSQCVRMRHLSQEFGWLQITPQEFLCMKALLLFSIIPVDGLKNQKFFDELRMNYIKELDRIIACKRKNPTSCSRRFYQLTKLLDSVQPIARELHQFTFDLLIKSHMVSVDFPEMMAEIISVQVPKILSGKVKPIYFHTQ
# How it was run: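 Inhibition of R1881 (0.5 nM final) induced reporter signal was measured in human MDA-kb2 cells; note the MMTV promoter also responds to GR. Exposure lasted 16 hr at 37C.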
# [20] = biological target: Androgen receptor (Homo sapiens) (UniProt P10275); assay: qHTS assay to identify small molecule agonists of the androgen receptor (AR) signaling pathway in the presence of an antagonist (AID 1259381; calls by dose curve; further: nearly all actives have a fitted effect of over 15% in size)
# How it was run: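 Here, 15-concentration compound series were pin-transferred onto MDA-kb2 MMTV-luciferase cells already dosed with nilutamide (3.0uM final). After 16hr at 37C, ONE-Glo was added and luminescence read 30min later at room temperature.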
SMILES,Potency [1],Potency [2],Potency [3],Potency [4],outcome [5],Potency [6],Potency [7],Potency [8],Potency [9],Potency [10],Potency [11],Potency [12],Potency [13],Potency [14],outcome [15],Potency [16],outcome [17],Potency [18],Potency [19],Potency [20]
CCC(C)(c1ccc(O)cc1)c1ccc(O)cc1,inactive,inactive,inactive,inactive,inactive,inactive,inactive,24.3 µM (active) and 61.1 µM (active),inactive,0.243 µM (active),inactive,inactive,inactive,9.68 µM (active) and 8.63 µM (active),inactive,–,–,–,–,–
c1ccc(N=Nc2ccccc2)cc1,inactive,inactive,inactive,–,inactive,inactive,inactive,inactive,–,–,inactive,inactive,inactive,–,inactive,–,–,–,–,–
S=C1NCCN1,inactive,inactive,inactive,–,inactive,inactive,inactive,inactive,–,–,–,inactive,inactive,–,inactive,inactive,–,–,–,–
CC(O)CCO (configuration not stated),inactive,inactive,inactive,inactive,inactive,inactive,inactive,inactive,inactive,inactive,–,inactive,inactive,–,inactive,inactive,–,–,–,–
Cc1ccc(OP(=O)(Oc2ccc(C)cc2)Oc2ccc(C)cc2)cc1,inactive,inactive,inactive,inactive,inactive,inactive,inactive,inactive,–,–,inactive,68.5 µM (active),inactive,–,inactive,–,–,–,–,–
ClC1C(Cl)C(Cl)C(Cl)C(Cl)C1Cl (configuration not stated),inactive,inactive,inactive,inactive,inactive,inactive,inactive,inactive,–,inactive,inactive,inactive and 27.3 µM (active) and 54.5 µM (active),inactive,–,inactive,inactive,inactive,–,–,–
C#C[C@]1(O)CC[C@H]2[C@@H]3CCC4=CC(=O)CC[C@]4(C)[C@H]3CC[C@@]21C,inactive,inactive,inactive,–,inactive,inactive,inactive,inactive,inactive,inactive,inactive,inactive,inactive,–,inactive,inactive,inactive,–,–,–
CN(C)C(=O)Nc1ccc(Cl)cc1,inactive,inactive,inactive,inactive,inactive,inactive,inactive,inactive,inactive,inactive,–,inactive,inactive,–,inactive,inactive,–,–,–,–
CCN(CC)N=O,inactive,inactive,inactive,inactive,inactive,inactive,inactive,inactive,–,–,inactive,inactive,inactive,–,inactive,–,–,–,–,–
CCCCN(CC)c1c([N+](=O)[O-])cc(C(F)(F)F)cc1[N+](=O)[O-],inactive,inactive,inactive,inactive,inactive,inactive,inactive,inactive,inactive,inactive,inactive,inactive,inactive,–,inactive,–,–,–,–,–
Cc1cc(C)cc(C)c1,inactive,inactive,inactive,inactive,inactive,inactive,inactive,inactive,inactive,inactive,inactive,inactive,inactive,–,inactive,–,–,–,–,–
C1=Cc2cccc3cccc1c23,inactive,inactive,inactive,–,inactive,inactive,inactive,inactive,–,–,inactive,inactive,inactive,–,inactive,–,–,–,–,–
Clc1nc(Cl)nc(Cl)n1,inactive,inactive,inactive,–,inactive,inactive,inactive,inactive,–,–,–,inactive,inactive,inactive,–,–,–,inactive,–,–
CC(C)Oc1cc(-n2nc(C(C)(C)C)oc2=O)c(Cl)cc1Cl,–,inactive,inactive,–,inactive,inactive,inactive,inactive,inactive,–,–,inactive,inactive,inactive,inactive,inactive,–,61.1 µM (active),54.5 µM (active),inactive
NNC(=S)NN,inactive,inactive,inactive,–,inactive,–,inactive,28.1 µM (active) and 24.3 µM (active),inactive,–,inactive,30.6 µM (active),inactive,inactive,inactive,inactive,–,inactive,–,–
O=Cc1ccco1,inactive,inactive,inactive,–,inactive,inactive,inactive,inactive,–,–,inactive,inactive,inactive,–,inactive,inactive,inactive,–,–,–
CCC(C)c1ccc(O)cc1 (configuration not stated),inactive,inactive,inactive,–,inactive,inactive,inactive,inactive,inactive,inactive,inactive,inactive,inactive,–,–,–,–,–,–,–
O=C1C=CC(=O)C=C1,inactive,inactive,inactive,inactive,inactive,inactive,inactive,inactive,inactive,inactive,–,inactive,inactive,–,inactive,inactive,–,–,–,–
